Results on 14 compounds are retold here after PubChem BioAssay (NCI).

Some test systems named below: T-47D breast; BT-549 breast; MDA-MB-435 melanoma; SW-620 colon; MCF7 breast; HCT-116 colon; HCC-2998 colon; KM12 colon; MDA-MB-468 breast.
Test in all cases: NCI-60 one-dose screen, 48 h (100 = growth as untreated, 0 = no growth, -100 = all killed)
Details in all cases: 10 µM

Compounds without any hit were thinned out: in the full panel of roughly 83,000, 20% have a hit.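 Activity criterion: percent growth below 10, measured after cells in 96-well plates were exposed to a single compound concentration for 48 hours.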 Values without a mark were called inactive. The source made the active and inactive calls.

Regarding `O=C(Cc1ccc2c(c1)CN(C1CCC(=O)NC1=O)C2=O)NCc1cccc2ccccc12` (stereo unspecified), the growth with T-47D breast is -4.86% (active); in the assay on BT-549 breast, -52.8% (active); in the assay on MDA-MB-435 melanoma, -15.1% (active); with SW-620 colon, 5.07% (active); in the assay with MCF7 breast it was 1.22% (active); with HCT-116 colon, 9.59% (active). The growth with HCC-2998 colon was -48.6% (active); in the assay with KM12 colon, -7.26% (active); with MDA-MB-468 breast, -69.2% (active).
With `COc1ccc2nc(Cl)c(-c3cc(-c4ccccc4)nc(=O)[nH]3)cc2c1`, the growth was 37.8% in the assay on T-47D breast; 38.9% in the assay with BT-549 breast; 75.9% in the assay with MDA-MB-435 melanoma; 11.1% in the assay with SW-620 colon; 10.2% with MCF7 breast; 9.44% (active) with HCT-116 colon. Further, the growth in the assay on HCC-2998 colon is 84.9%; in the assay on KM12 colon, 18.3%; in the assay on MDA-MB-468 breast, 28.5%.
As to `O=C(CSc1nnc(-c2c[nH]c3ccccc23)n1-c1ccccc1)c1ccc(Cl)cc1`, the growth in the assay with T-47D breast was 54.6%; with BT-549 breast it was 69.8%; with MDA-MB-435 melanoma it was 79.2%; in the assay with SW-620 colon it was 70.3%; in the assay on MCF7 breast it was 38.4%; in the assay on HCT-116 colon it was 45.7%. Moreover, the growth with HCC-2998 colon was 78.1%; with KM12 colon it was 78.7%; in the assay with MDA-MB-468 breast, 46.4%.
As to `COc1ccc(-c2cc(-c3cc(C(=O)c4ccccc4)n4ccc(C)cc34)nc(N)c2C#N)cc1`, the growth with T-47D breast is 65.1%; in the assay on BT-549 breast, 22.4%; in the assay with MDA-MB-435 melanoma it was 78.5%; with SW-620 colon it was 78.9%; in the assay on MCF7 breast it was 53.3%; in the assay on HCT-116 colon, 58.1%. Moreover, the values for the growth with HCC-2998 colon, in the assay with KM12 colon and in the assay on MDA-MB-468 breast were 80.9%, 85.4% and 48.6%, respectively.
For the compound `Cc1ccc(/C(N)=N/c2sc(-c3ccccc3)nc2-c2ccccc2)cc1`, the growth with T-47D breast was 58.3%; with BT-549 breast, 88.4%; in the assay with MDA-MB-435 melanoma, 79.6%; in the assay on SW-620 colon it was 79.4%; in the assay with MCF7 breast it was 55.9%; in the assay on HCT-116 colon it was 53.5%. The figures for the growth in the assay on HCC-2998 colon, in the assay on KM12 colon and in the assay on MDA-MB-468 breast were 79.8%, 41.4% and 75.6%, respectively.
With `CC[C@@]1(O)C(=O)OCc2c1cc1n(c2=O)Cc2c-1nc1cc(F)c(C)c3c1c2[C@@H](N)CC3`, the growth with T-47D breast was -3.93% (active); with BT-549 breast, -10.7% (active); in the assay on MDA-MB-435 melanoma, -41.9% (active); in the assay on SW-620 colon, 8.5% (active); in the assay on MCF7 breast it was 8.66% (active); in the assay with HCT-116 colon, 0.118% (active). In addition, the growth in the assay on HCC-2998 colon was -45.4% (active); in the assay with KM12 colon it was 3.85% (active); with MDA-MB-468 breast, -77.2% (active).
As to `O=c1[nH]c2ccc(Cl)cc2cc1CSc1ccc(Nc2nccc(-c3ccc(Cl)cc3)n2)cc1`, the growth is 78.9% in the assay on T-47D breast; 81.7% with BT-549 breast; 47% in the assay with MDA-MB-435 melanoma; 3.61% (active) in the assay on SW-620 colon; 5.48% (active) with MCF7 breast; 32.9% in the assay on HCT-116 colon. The growth in the assay on HCC-2998 colon was 67%; in the assay with KM12 colon it was 31.4%; in the assay with MDA-MB-468 breast, -20.1% (active).
Consider `CCCn1c(=O)c2[nH]c(-c3ccc(OCc4nc5ccc(C)cc5[nH]4)cc3)nc2n(CCC)c1=O`, for which the growth was -13.2% (active) with T-47D breast; 36.3% with BT-549 breast; 49.1% in the assay with MDA-MB-435 melanoma; 27.5% in the assay with SW-620 colon; 17.6% with MCF7 breast; 14.6% in the assay with HCT-116 colon. Besides, the growth is 61.6% in the assay on HCC-2998 colon, 69.7% in the assay on KM12 colon and 16.7% in the assay with MDA-MB-468 breast.
As to `Cc1nc2c(cnn2-c2ccccc2)c(=O)n1-c1ccc(NC(=O)c2ccc(F)cc2)cc1`, the growth is 18% in the assay on T-47D breast; 46% with BT-549 breast; 53.8% in the assay with MDA-MB-435 melanoma; 76.5% with SW-620 colon; 35.8% in the assay on MCF7 breast; 48.3% with HCT-116 colon. The growth with HCC-2998 colon is 79.9%; in the assay on KM12 colon, 64.1%; with MDA-MB-468 breast, 14.5%.
For `CC1=C(C(=O)OC(C)C)C(c2ccc(O)cc2)NC(=S)N1` (stereo unspecified), the growth is 102% in the assay on T-47D breast; 82.7% with BT-549 breast; 110% with MDA-MB-435 melanoma; 120% with SW-620 colon; 97.7% in the assay with MCF7 breast; 98.1% with HCT-116 colon. Also, the growth in the assay with HCC-2998 colon was 107%; with KM12 colon it was 106%; in the assay with MDA-MB-468 breast, 99%.
Regarding `COc1ccc(CN2[C@H](C(=O)NCc3ccc(C(=O)NO)cc3)Cc3c([nH]c4ccccc34)[C@H]2C2CC2)cc1`, the growth in the assay with T-47D breast was 40.4%; in the assay with BT-549 breast, 58.6%; in the assay on MDA-MB-435 melanoma, 18.1%; with SW-620 colon it was 30.9%; in the assay with MCF7 breast, 36.8%; with HCT-116 colon, 23%. The growth in the assay on HCC-2998 colon was 33%; in the assay on KM12 colon, 44.7%; in the assay on MDA-MB-468 breast, 3.8% (active).
Consider `CN1CCc2c(sc3ncnc(N/N=C/c4cn(-c5ccccc5)nc4-c4ccc(Cl)cc4)c23)C1`, for which the growth is 35.9% in the assay on T-47D breast; 41.1% in the assay on BT-549 breast; 41.9% in the assay on MDA-MB-435 melanoma; 10.8% in the assay on SW-620 colon; -31.6% (active) with MCF7 breast; 2.65% (active) with HCT-116 colon. The growth was 5.24% (active) with HCC-2998 colon, 21.6% with KM12 colon and -55.4% (active) with MDA-MB-468 breast.
As for `Cc1cc2c(c(O)c1Br)-c1ncoc1C(=O)[C@]1(C)CC[C@H](C(C)C)[C@H]21`, the growth with T-47D breast was 20.6%; with BT-549 breast, -24.6% (active); with MDA-MB-435 melanoma, 5.72% (active); in the assay on SW-620 colon, 22.8%; in the assay with MCF7 breast it was 10.1%; with HCT-116 colon it was 31.1%. For the same compound, the results for the growth in the assay with HCC-2998 colon, with KM12 colon and in the assay with MDA-MB-468 breast were 38.2%, 20% and 20.3%, respectively.
On to `Cc1noc2c(Cc3ccccc3)nn(CC(=O)N/N=C/c3ccc(F)cc3)c(=O)c12`, for which the growth in the assay with T-47D breast was 12.6%; with BT-549 breast it was 64.1%; with MDA-MB-435 melanoma, 71.1%; with SW-620 colon it was 79.9%; in the assay on MCF7 breast it was 61.7%; in the assay on HCT-116 colon, 35%. In addition, the growth in the assay with HCC-2998 colon is 67.1%; in the assay on KM12 colon, 86.2%; in the assay on MDA-MB-468 breast it was 85.4%.
